Screening results as filed in PubChem BioAssay.
Most compounds without a hit are left out; they make up all but 9.2% or so of the library.
HttQ103 aggreg = reduces HttQ103-GFP aggregates in PC12 cells; AID 1688; Potency, µM (doses to about 46.1 µM), for the others: at the highest dose activity change, negative = inhibition, most hits filed as inhibitors; 220,000 tested, 1.1% active; PC12 HttQ103-GFP aggregates, Acumen cytometry, 40 h; active means well fitted curve in the direction sought with a large enough effect; inconclusive means small, poorly fitted or top-dose-only effect, or another doubt; inactive means no such curve, though single readings can be large; an effect the other way counts as inactive or inconclusive; further: on the % scale 0 is the no-effect control and ±100 the full control effect; nearly all actives have a fitted effect of over 60% in size
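Inducible Q103 Huntingtin exon 1–GFP PC12 line, 1500 cells/well in phenol red free DMEM with 5% equine and 5% calf serum. Tebufenozide 100 nM induced expression; compounds titrated; aggregates quantified by cytometry.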
KDM4E inh = JMJD2E (human) inhibition | AID 2147 | Potency, µM (highest dose often 57.1 µM), without a hit: top-dose activity change, negative = inhibition, usual class: inhibitors | 230,000 tested, 1.6% active | JMJD2E catalytic domain, FDH-coupled NADH fluorescence (FDH is formaldehyde dehydrogenase);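 further: 0% = wells with enzyme and -100% = buffer wells without enzyme; nearly all actives have a fitted effect of over 50% in size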
Lamin A splicing = changes lamin A minigene splicing in HeLa cells. 200,000 tested, 0.01% active. HeLa LMNA splicing GFP/RFP minigene ratio, 48 h. Potency, µM (top dose mostly 46.1 µM), inactives show at the highest dose ratio change, negative = inhibition, usual class: inhibitors; active means well fitted inhibition curve with a large enough effect in the signal ratio, with a control signal flat, not every such curve was filed as active; inconclusive means small, poorly fitted or top-dose-only effect, or effect the other way, or a change in a side signal; the % refers to the signal ratio; further: on the % scale 0 is the no-effect control and ±100 the full control effect
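S3 HeLa cells stably expressing lamin A-EGFP splicing minigene plus DsRed2, 600 cells/well, 48 h compound exposure at 37C. Laser-scanning cytometry; analysed as GFP (500-530 nm)/RFP (575-640 nm) total intensity ratio; 0.5% DMSO vehicle.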
HPGD block = HPGD (human) dehydrogenase inhibition. purified HPGD, NADH fluorescence kinetic, PGE2 substrate. Potency, µM, inactives show top-dose activity change, negative = inhibition, actives largely listed as inhibitors. 150,000 tested, 4.3% active; further: on the % scale 0 is the no-effect control and ±100 the full control effect
Target sequence (P15428 whole entry, looked up): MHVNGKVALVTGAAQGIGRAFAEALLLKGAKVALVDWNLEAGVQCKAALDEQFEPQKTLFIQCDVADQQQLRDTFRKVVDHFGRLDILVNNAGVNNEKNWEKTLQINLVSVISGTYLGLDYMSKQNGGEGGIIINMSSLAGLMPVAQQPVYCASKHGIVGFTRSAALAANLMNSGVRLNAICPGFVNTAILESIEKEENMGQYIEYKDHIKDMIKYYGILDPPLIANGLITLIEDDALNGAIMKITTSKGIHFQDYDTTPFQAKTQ
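NADH formation kinetics: reaction with 30 uM PGE2 and 1 mM NAD+ (final), 20 nM enzyme, Tris-HCl pH 8 with Tween 20, after 15 min compound preincubation at room temperature. Fluorescence change, last versus first of five reads.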
ALDH1A1 inh = blocks purified human ALDH1A1 activity; P00352; Purified ALDH1A1, NADH fluorescence, propionaldehyde substrate; Potency, µM (doses to about 75.3 µM), for inactives: top-dose activity, negative = inhibition, hits mostly inhibitors; 220,000 tested, 7.3% active;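 further: plate controls were no enzyme wells and a reference inhibitor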
HTT ATP protect = cytoprotection in Huntington HTT-Q103 PC12 cell model | PC12 HTT-Q103 induced, cytoprotection, ATP luminescence, 40 h | Potency, µM (top dose mostly 56.4 µM), inactives show cytoprotection (ATP increase), actives largely listed as activators | 230,000 tested, 0.14% active | AID 1471; active means well fitted curve in the direction sought with a large enough effect; inconclusive means small, poorly fitted or top-dose-only effect, or another doubt; inactive means no such curve, though single readings can be large; an effect the other way counts as inactive or inconclusive; further: % of control where 0% means no effect; nearly all actives have a fitted effect of over 45% in size
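Rat PC12, Q103 Htt exon1-GFP fusion, ecdysone promoter; tebufenozide inducer 100 nM final; compound titration; qHTS, 1500 cells/well; ATPlite luminescent read.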
Numbers without * were called inactive; u = inconclusive; x = no result given; [ ] = dose if it differs, or a comment. Unless noted, the call rests on the fitted dose curve; in most records, active means well fitted inhibition curve with a large enough effect (not every such curve was filed as active); inconclusive means small, poorly fitted or top-dose-only effect, or another doubt; inactive means no such curve, though single readings can be large or run the other way. Potency means the concentration at half of the fitted maximal effect.

SMILES | HttQ103 aggreg | KDM4E inh | Lamin A splicing | HPGD block | ALDH1A1 inh | HTT ATP protect
O=C(/C=C/c1ccccc1[N+](=O)[O-])NC1CCCC1 | 28% | -5% | x | x | 14µM* | -30%
c1ccc(-n2ncc3c(NCc4cccs4)ncnc32)cc1 | -25% | -10% | -7% | 5µM* | u | -16%[10 µM]
O=C(O)c1cc2cc(Cc3cccnc3)ccc2o1 | 0% | 0% | -12% | -15% | 3% | -30%
CN(C)C(=O)c1ccc(-c2nc(NCc3cccnc3)c3ccccc3n2)cc1 | x | -13% | -10% | 16µM* | -1% | -13%
CCCOc1cccc(C(=O)NC(=S)Nc2ccccc2)c1 | 22% | -22% | u | -20% | 18µM* | 8%[10 µM]
Cc1ccc(Cc2nc3ccccc3nc2SCC(=O)N2CCN(c3ccccc3F)CC2)cc1 | x | x | -15%[46 µM] | x | x | x
CCCN1CCC(NCc2cn(C)nc2-c2ccc(Oc3ccccc3)cc2)CC1 | 13%[9.22 µM] | 0% | x | x | x | -30%[10 µM]
O=C(NCC(=O)N(Cc1ccco1)C(C(=O)NC1CCCCC1)c1cccnc1)c1ccco1 (centres undefined) | 4% | 7% | 3% | -10% | 10% | 2%
N#Cc1ccc(CN2CC[C@@]3(CCCN(C(=O)c4ccncc4)C3)C2)cc1 | x | x | x | -3% | -1% | 7%
O=C1NC(=S)N/C1=C/c1cc([N+](=O)[O-])ccc1N1CCOCC1 | 6% | -2% | -23%[46 µM] | x | 25µM* | -16%
COc1cc(OC)c(C(=O)CCCCN2CCC3(CC2)NC(=O)NC3=O)cc1NS(=O)(=O)c1ccc(C(F)(F)F)cc1 | x | 2% | x | -5% | 3% | -17%
COc1cccc(-c2nnc(NC(=O)c3cccc(F)c3)o2)c1 | 6%[9.22 µM] | u | x | x | x | 19%[10 µM]
CCn1c(-c2cc(-c3cc(C)ccc3C)nc3ccccc23)n[nH]c1=S | 5% | u | 5% | -27% | u | x
Cc1cc(Cl)ccc1N(CC(=O)NCCSCc1ccco1)S(C)(=O)=O | -13%[9.22 µM] | -25% | u | x | 13µM* | -5%[10 µM]
O=C(N/N=C/c1cn(-c2ccccc2)nc1-c1cccs1)c1ccccc1F | u | u | u | -24% | u | 22%[10 µM]
COc1cc(/C=N/NC(=S)Nc2cccc(C(=O)O)c2)cc(OC)c1OC | 21% | 0% | u | -23% | 14µM* | -1%[10 µM]
O=C(CSc1ccc2ccccc2n1)NCc1ccc2c(c1)OCO2 | -8% | -2% | 3%[46 µM] | x | 18µM* | -16%[10 µM]
COc1cccc(OC)c1OCCCOc1ccc(C)cc1Br | 5% | 5% | u | 22µM* | 2% | 21%[10 µM]
O=C(O)CC(c1cccc2ccccc12)n1cccc1 (centres undefined) | u | -5% | 2% | 35µM* | -7% | 3%
Cc1ccc(NC(=O)CSc2nccn2C2CCCC2)cc1Cl | x | x | -6%[46 µM] | x | x | x
Cc1ccsc1/C=N/n1c(C2CCCCC2)n[nH]c1=S | 6% | 1% | -4% | 13µM* | u | -7%[10 µM]
CN(C)c1ccc(C(=S)N2CCN(c3ccccc3)CC2)cc1 | 9% | 4% | u | -9% | 13µM* | -8%[0.074 µM]
COc1cccc(C(=O)Nc2cccc(C(=O)NCC(C)C)c2)c1 | 3.2µM* | 0% | -14% | -7% | 6% | -5%[10 µM]
COc1ccc(NC(=O)N2CCCC3(CCN(C(=O)c4csnn4)CC3)C2)cc1 | x | x | x | -2% | -2% | -13%
